# G9a inh – G9a (human) methyltransferase inhibition; Q96KQ7; G9a H3K9 monomethylation, AlphaScreen, 2 h; Potency, µM (highest dose often 102 µM), without a hit: top-dose activity, negative = inhibition, hits mostly inhibitors; actives 8.8% (n = 350,000); AID 504332; note: potency is the fitted concentration of half-maximal effect; % is set by controls: 0 for no effect and ±100 for the full control effect; nearly all actives have a fitted effect of over 75% in size
# Target sequence (Q96KQ7 913-1193 limits assumed): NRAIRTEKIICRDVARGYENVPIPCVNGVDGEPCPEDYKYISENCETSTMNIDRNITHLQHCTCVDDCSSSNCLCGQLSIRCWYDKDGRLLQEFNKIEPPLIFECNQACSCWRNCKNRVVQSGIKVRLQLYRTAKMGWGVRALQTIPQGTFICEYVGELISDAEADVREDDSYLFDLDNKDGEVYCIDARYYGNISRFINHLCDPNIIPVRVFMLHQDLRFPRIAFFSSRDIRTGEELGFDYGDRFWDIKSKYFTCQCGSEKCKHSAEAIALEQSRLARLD
#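 G9a (20 nM) was preincubated 15 min with compound, then reacted 2 h at room temperature with 500 nM biotin-H3K9 peptide and 20 µM SAM. Monomethyl-H3K9 detected by AlphaScreen using anti-H3K9me1 antibody.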
# PI5P4Ka inh – PI5P4K alpha (human) kinase inhibition; actives 1.2% (n = 330,000); PI5P4Kalpha enzyme, ADP-Glo luminescence, 60 min; active compounds read low; P48426; max response, %; active = max response of -50% or lower; inconclusive = between -30% and -50%; inactive = -30% or higher; note: value at the top dose of about 77 µM; % is set by controls: 0 for no effect and ±100 for the full control effect
# Target sequence (P48426 whole entry, looked up): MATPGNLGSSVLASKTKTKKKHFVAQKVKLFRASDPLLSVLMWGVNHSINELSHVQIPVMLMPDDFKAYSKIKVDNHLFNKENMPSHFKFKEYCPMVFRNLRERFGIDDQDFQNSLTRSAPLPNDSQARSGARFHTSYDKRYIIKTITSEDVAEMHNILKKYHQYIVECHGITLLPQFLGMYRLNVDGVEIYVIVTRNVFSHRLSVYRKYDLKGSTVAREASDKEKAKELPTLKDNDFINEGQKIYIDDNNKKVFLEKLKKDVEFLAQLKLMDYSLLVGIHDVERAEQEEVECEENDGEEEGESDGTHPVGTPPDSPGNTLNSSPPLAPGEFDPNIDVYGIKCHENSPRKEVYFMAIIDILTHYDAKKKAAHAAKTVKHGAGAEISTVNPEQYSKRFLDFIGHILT
#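 Reactions run in 0.038 M HEPES pH 7.4, 0.28 mM EGTA, 0.1% CHAPS and 5% DMSO, with PI5P4Kalpha, substrate, compound and 5 microM ATP final, one hour at room temperature. Readout is ADP-Glo luminescence.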
# BAZ2B block – BAZ2B (human) inhibition; Q9UIF8; AlphaScreen BAZ2B-H3K14Ac peptide displacement; Potency, µM (titrated, usually from 114 µM), for the others: at the top dose activity change, negative = inhibition, usual class: inhibitors; actives 4.4% (n = 360,000); AID 504333; note: potency is the fitted concentration of half-maximal effect; % is set by controls: 0 for no effect and ±100 for the full control effect; nearly all actives have a fitted effect of over 60% in size
#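 BAZ2B 50 nM plus b-H3(5-23)K14Ac 50 nM, PBS pH 7.4/0.01% Tween-20, 30 min RT; compound added (max 110 uM), 30 min RT; streptavidin donor/Ni-chelate acceptor beads 10 ug/mL final, 20 min dark; AlphaScreen read.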
# PLK1 PBD inh – inhibitors of human PLK1 polo-box domain binding; P53350; Plk1 PBD binding of FITC phosphopeptide, fluorescence polarization; Potency, µM, inactives show max response, negative = inhibition, most hits filed as inhibitors; actives 2.8% (n = 360,000); note: potency is the fitted concentration of half-maximal effect; series mostly up to about 57 µM; % is set by controls: 0 for no effect and ±100 for the full control effect; nearly all actives have a fitted effect of over 65% in size
# HP1b binding inh – inhibitors of HP1-beta chromodomain binding to methylated histone tails. actives 0.56% (n = 390,000). Potency, µM (top dose mostly 114 µM), inactives show top-dose activity change, negative = inhibition, usual class: inhibitors. AID 540317. P83916. AlphaScreen HP1-beta / biotin-H3K9me3 peptide binding; note: potency is the fitted concentration of half-maximal effect; nearly all actives have a fitted effect of over 70% in size
#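 HP1-beta protein (50 nM final) preincubated 30 min at room temperature with biotinylated H3(1-18)K9me3 peptide (50 nM) in PBS pH 7.4, 0.01% Tween-20, then compound added for 30 min. AlphaScreen streptavidin donor/nickel chelate acceptor beads (10 ug/mL final), 30 min dark, luminescence read.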
# JMJD2A Tudor inh – blocks the human JMJD2A Tudor domain; O75164; AlphaScreen JMJD2A-Tudor / H3K4me3 peptide binding; Potency, µM (top dose mostly 114 µM), without a hit: at the highest dose activity change, negative = inhibition, actives largely listed as inhibitors; actives 4.4% (n = 390,000); AID 504339; note: potency is the fitted concentration of half-maximal effect; % is set by controls: 0 for no effect and ±100 for the full control effect; nearly all actives have a fitted effect of over 50% in size
# * = called active by the depositor; ? = inconclusive; / = no result given; [ ] = dose if it differs, or a comment. Sampled rows, rich in hits. Any-hit rate of the full collection: about 12%. Unless noted, calls come from the whole dose curve; as a rule, active = well fitted curve in the direction sought with a large enough effect; inconclusive = small, poorly fitted or top-dose-only effect, or another doubt; inactive = no such curve, though single readings can be large; an effect the other way counts as inactive or inconclusive.
SMILES,G9a inh,PI5P4Ka inh,BAZ2B block,PLK1 PBD inh,HP1b binding inh,JMJD2A Tudor inh
COc1ccc(CN(Cc2ccccn2)S(=O)(=O)c2ccc(-n3cnnn3)cc2)cc1,11%,1,-11%,-1%,17%,-17%
COCCN(CCOC)S(=O)(=O)c1ccc(C(=O)Nc2nnc(C3CC3)o2)cc1,10%[12.7 µM],1,32µM*,-4%,26%,10µM*
COc1ccc(NC(=S)Nc2ccc(C)c(S(=O)(=O)N3CCCCC3)c2)cc1,-31%[59 µM],/,-29%,/,/,/
COc1ccc(N2CC(=O)N(c3ccccc3)C2=S)cc1,12%[59 µM],6,2%,-6%,25%,-11%
O=C(NCCc1ccc(Cl)cc1)C1COc2ccccc2C1 (configuration not stated),-3%[59 µM],/,0%,/,25%[57 µM],-10%
COc1ccc(C(NC(=O)c2cccnc2)c2cc(Cl)c3cccnc3c2O)cc1OC (configuration not stated),19%[0.501 µM],13,?,-6%,57%,-22%
CCn1c(=O)c2cc(C(=O)N(CCCOC(C)C)Cc3ccco3)sc2c2ccccc21,-7%[59 µM],/,-24%,/,32%,-16%
O=C(Nc1ccccc1)c1ccc(N2CCN(c3ccccc3)CC2)c(S(=O)(=O)N2CCOCC2)c1,16%,0,79µM*,-4%,19%,16%
O=c1c2ccccc2nc(N/N=C/c2c(O)ccc3ccccc23)n1O,?,-78*,28µM*,30µM*,-15%,50µM*
CC1CCCC(C)N1CC(O)COc1c(F)cc(Br)cc1F (configuration not stated),-25%,11,-7%,21µM*,18%,8%[11.4 µM]
CC(C)CC1C(=O)N(Cc2cn(CCC3OCCO3)nn2)CCS(=O)(=O)N1Cc1ccc(-c2ccncc2)cc1 (configuration not stated),/,2,/,-13%,/,/
Cc1cc(N=Nc2ccccc2C(=O)O)c(C)c(C)c1O,32µM*,-51*,28µM*,-29%,?,-21%[11.4 µM]
O=C(NCc1ccccc1F)c1cccc(NC(=O)N2CCSc3ncccc32)c1,-1%[59 µM],/,-5%,/,43%,4%
O=C(NCc1cccnc1)Nc1cccc(Cl)c1Cl,/,0,-1%,-16%,25%,-6%
Cc1cc(N(CCO)CCO)ccc1N=Nc1cc(F)ccc1F,14µM*,21,22µM*,-9%,?,22µM*
COCCNC(=O)C1CCN(Cc2cccc(OCc3ccccc3)c2)CC1,22%[0.501 µM],4,?,-10%,?,0.79µM*
CC(C)(C)n1cnc2cc(NC(=O)c3ccccc3)ccc21,-4%,3,-4%,-1%,26%,-16%
Cc1ccccc1C(=O)Nc1nc(-c2ccc(Br)cc2)ns1,-1%[59 µM],/,3%,/,49%,14%
O=C(/C=C1\NC2(CCCC2)Cc2ccccc21)C(=O)N/N=C/c1ccc(O)c(O)c1,11µM*,?,40µM*,-19%,?,10µM*
CCSC1=C(C#N)C(c2ccc(F)cc2)CC(=O)N1 (configuration not stated),-13%,1,6%,-4%,32%,-3%
CCOc1ccc(NC(=O)C(C)Sc2nc3ncccc3o2)cc1 (configuration not stated),-1%[59 µM],/,-2%,/,-11%,-8%
Cc1cc(C)n2c(NC3CCCC3)c(-c3cc4ccccc4o3)nc2n1,/,-2,/,8%,/,/
O=C(NCc1cccnc1)c1cnc2n(c1=O)CCS2,-11%[59 µM],/,9%,-1%,16%,-8%
COc1cccc(NC(=O)c2ccc3nc(Cc4ccccc4)oc3c2)c1,10%[59 µM],/,6%,/,21%[57 µM],-11%
CSCC[C@H](NC(=O)N1CCn2c1nc1ccccc12)C(=O)NCC1CCCO1 (some centres not stated),-9%,-5,-20%,-5%,39%,-4%
SMILES,G9a inh,PI5P4Ka inh,BAZ2B block,PLK1 PBD inh,HP1b binding inh,JMJD2A Tudor inh
OC(CNCCC1C=Nc2ccccc21)Cn1c2ccc(Cl)cc2c2cc(Cl)ccc21 (configuration not stated),?,7,40µM*,-9%,?,40µM*
OCC(O)CS (configuration not stated),19%[59 µM],/,/,/,/,/
CSC(=NS(=O)(=O)c1ccccc1)NNC(=O)c1c(-c2c(Cl)cccc2Cl)noc1C,/,-1,/,-6%,/,/
Cc1ccc(CN2CCNC(=O)C2CC(=O)NC2CCCCCC2)cc1 (configuration not stated),56µM*,-11,-23%,-14%,57%,-23%
CN1CCN(C(=O)c2cc3c(ccc4ccccc43)oc2=O)CC1,50µM*,-3,-32%,-5%,36%,-10%
CCn1nc(NC(=O)c2ccncc2)c2cc3cc(C)ccc3nc21,8%[59 µM],-23,9%,3.8µM*,0%,-16%[11.4 µM]
COc1ccc(N2CCN(C3CCCN(Cc4ccc(F)c(F)c4)C3)CC2)cc1 (configuration not stated),45µM*,-1,?,-3%,-20%,?
CN1CCN(C2CC(=O)N(c3ccc4c(c3)OCCO4)C2=O)CC1 (configuration not stated),45µM*,-5,?,4%,45%,?
Cc1cccc(N2CCN(C(=O)Cn3cccc3)CC2)c1C,50µM*,-5,?,-14%,-9%,?
C=CCn1cccc(C(=O)Nc2ccc(C)cc2)c1=O,13%,13,12%,-2%,43%,-6%
COc1cccc(OC)c1OCCNCCO,5%[59 µM],-4,2%,-3%,45%,-3%
O=C(Nc1cccc2c(=O)[nH][nH]c(=O)c12)c1ccc([N+](=O)[O-])cc1,/,-65*,/,-16%,/,/
CC(C)(C)c1ccc(CC(=O)N2CCC2(C)C(=O)Nc2cccc3c2CCCC3)cc1 (configuration not stated),/,48,/,-3%,/,/
CN(C)CCCOc1ccc(Cl)cc1Br,30%[0.501 µM],/,45µM*,-5%,?,1µM*
CN(C)S(=O)(=O)c1cccc(C(=O)NCCOC(=O)c2cc(F)c(F)cc2Cl)c1,-10%,2,-13%,-11%,7%,-9%
CC1CCN(CCCOc2ccc(Cl)cc2Br)CC1,20µM*,4,?,-1%,?,20µM*

# Screening data: PubChem, National Center for Advancing Translational Sciences (NCATS)
